Among the data in PubChem BioAssay AID720504 (National Center for Advancing Translational Sciences (NCATS), 2013) are max response, negative = inhibition and Potency values, retold here.

The whole screen tested about 360,000 compounds, of which about 10,000 (2.8%) were called active. Inconclusive results (about 4%) are left out. What follows is part of a selection rich in actives, with near analogues and random picks from the rest. Unmarked numbers belong to inactive results. Calls follow the shape of the dose curve; as a rule, active = well fitted inhibition curve with a large enough effect; inconclusive = small, poorly fitted or top-dose-only effect; inactive = flat fitted curve, though single readings scatter.
% is scaled to controls: 0 for no effect and ±100 for the full control effect; potency is read from the fitted curve at half-maximal effect.

Sequence of Serine/threonine-protein kinase PLK1 (Homo sapiens) (P53350 whole entry, looked up, the tested form may be a part): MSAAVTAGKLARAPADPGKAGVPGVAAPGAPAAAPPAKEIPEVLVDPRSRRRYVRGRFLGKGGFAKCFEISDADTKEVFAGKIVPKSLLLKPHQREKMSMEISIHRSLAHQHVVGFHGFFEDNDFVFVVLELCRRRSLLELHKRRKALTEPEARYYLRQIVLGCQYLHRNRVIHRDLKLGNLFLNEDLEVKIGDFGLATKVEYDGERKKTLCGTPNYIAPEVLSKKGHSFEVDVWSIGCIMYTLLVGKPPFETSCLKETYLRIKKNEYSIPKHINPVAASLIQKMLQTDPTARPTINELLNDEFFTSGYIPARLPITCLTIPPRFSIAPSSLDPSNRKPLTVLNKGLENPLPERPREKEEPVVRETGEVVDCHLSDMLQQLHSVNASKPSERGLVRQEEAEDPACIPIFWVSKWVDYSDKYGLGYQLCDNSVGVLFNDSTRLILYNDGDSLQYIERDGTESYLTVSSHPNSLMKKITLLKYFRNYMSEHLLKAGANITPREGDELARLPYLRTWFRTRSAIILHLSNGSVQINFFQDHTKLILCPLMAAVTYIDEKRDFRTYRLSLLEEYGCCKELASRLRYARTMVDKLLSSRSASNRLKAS

This test deals with Serine/threonine-protein kinase PLK1 (Homo sapiens) (UniProt P53350). Nature of the test: qHTS for Inhibitors of PLK1-PDB (polo-like kinase 1 - polo-box domain): Primary Screen. Also: nearly all actives have a fitted effect of over 65% in size. As to max response, negative = inhibition: series mostly up to about 57 µM. The following applies: Plk1 PBD binding of FITC phosphopeptide, fluorescence polarization. The source says:
The polo-like kinase 1 (Plk1) is a member of a conserved subfamily of serine / threonine protein kinases that plays a pivotal roles in cell proliferation. It has a C-terminal non-catalytic region called the polo-box domain (PBD) that plays a crucial role in the subcellular localization of the Plk1. […] Furthermore, depletion of the overexpressed Plk1 by RNAi efficiently induces apoptotic cell death in cancer and reduces tumor growth in mouse xenograft models. Thus, targeting Plk1 is an appealing strategy for anti-cancer therapy. Therefore, this project aimed to screen the Molecular Libraries Small Molecule Repository (MLSMR) using a novel approach to find inhibitors that target the Plk1 PBD instead of the conventional N-terminal catalytic domain. This project employed a fluorescence polarization (FP) assay using a FITC-conjugated phospho-9-mer (p-9-mer) peptide and purified human Plk1 PBD protein. The identified small molecule inhibitors of Plk1 PBD can then further be developed into useful tools for biomedical and clinical research that complements or replaces current relevant disease therapy. NIH Chemical Genomics Center [NCGC] NIH Molecular Libraries Probe Centers Network [MLPCN] MLPCN Grant: MH100728 Assay Submitter (PI): Kyung Lee, NCI
Four microliter of 25 nM FITC-p-9-mer + 60 nM Plk1 PBD in buffer solution (final concentrations 25 nM and 60 nM respectively) or 4 uL of 25 nM FITC-p-9-mer (final concentration 25 nM) in buffer will be dispensed into a 1,536 Greiner medium-binding black solid plate. Small molecules at final concentrations of 18 nM to 57 uM and positive control phospho-9-mer (sequence: Ac-PPLHSpTAI-NH2) at final concentrations 26 nM to 57 uM and phospho-13-mer (sequence: Ac-[…]pTAI-NH2) at final concentrations of 1 nM to 2.3 uM will be pin-transferred (23 nL) to the plate via a Kalypsys pin-tool robotics equipped with a 1,536-pin array. The reaction plate will be centrifuged for 1 min at 1000 rpm and incubated at room temperature for 10 min. The FITC fluorescence signals will be read using the PerkinElmer ViewLux plate reader at 480 / 20 nm excitation and 540 / 20 nm S and P polarization emission wavelengths. Reagent bottles will be kept submerged into 4 °C recirculating chiller bath and all liquid lines will be covered with aluminum foil to minimize degradation. Library plates will be screened starting from the lowest to the highest concentrations to minimize compound carryover. Vehicle only plates, with DMSO being pin-transferred instead of compound solutions, will be included regularly throughout the screen to record any systematic shifts in assay signal.
(qHTS replaces the single test concentration by a dilution series.)
Turning to `COc1ccc(-c2nnc(SCC(=O)Nc3cccnc3Cl)n2C)cc1`, the max response, negative = inhibition is -2.41%.
As for `Cc1ccc(C(=O)Nc2c(-c3ccccc3)[nH][nH]c2=O)cc1`, the Potency was 23.8 µM (active).
As to `C/C(=N/Nc1nc(-c2ccccc2)c(CC(=O)O)s1)c1ccccc1`, the Potency was 13.4 µM (active).
With `Cc1noc(C)c1NC(=O)N(C)C[C@@H]1Oc2cc(Br)ccc2S(=O)(=O)N([C@@H](C)CO)C[C@H]1C`, the max response, negative = inhibition was 2.61%.
Same read-out and setting: then `O=C(COc1ccccc1)Nc1ccc(C(=O)N2CCCC2)cc1`, with -9.45%; and `O=C(CSc1nc2ccccc2o1)N1CCN(c2ccccc2)CC1`, with -6.93%.
With `COc1ccc(N2C(=O)CC(Sc3n[nH]c(-c4ccc(C)cc4)n3)C2=O)cc1` (stereo not given), the Potency was 18.9 µM (active).
`CCCOc1ccc(F)cc1-c1cc(C(=O)Nc2ccc(F)c(Cl)c2)[nH]n1`: the max response, negative = inhibition is 0.655%.
For the compound `CC(C)(C)C(=O)CSc1nc2ccccc2o1`, the max response, negative = inhibition was -18%.
In the case of `COc1ccc(-c2cc3nc(NCCOc4ccccc4)ccn3n2)cc1`, the max response, negative = inhibition was -1.91%.
Same read-out and setting: then `CCCC(=O)N1CCC1(C)C(=O)Nc1ccc(-n2cncn2)cc1` (stereo not given), with -11.3%.
Regarding `O=[N+]([O-])/C=C/c1ccc2c(ccn2Cc2ccccc2)c1`, the Potency was 3.36 µM (active).
With `CCn1cc(/C=C(\NC(=O)c2ccc(C)cc2)C(=O)NCCN2CCOCC2)c2ccccc21`, the Potency was 26.7 µM (active).
With `C[C@H]1CN(c2ccc(Br)cc2)C(=O)[C@@H]1CC(=O)Nc1ccc(Br)cc1`, the max response, negative = inhibition is 1%.
Same read-out and setting: then `CCc1nc2c(OCCOc3ccccc3)cccn2c1N(C)C(=O)c1ccccc1F`, with -11.2%; and `CCOC(=O)[C@]12CCCC=C1N(CCC1=CCCCC1)C(=O)[C@H](CC(=O)N1CCN(C(=O)c3ccco3)CC1)C2`, with -19.8%.
For the compound `CC(C)Oc1cc(F)ccc1-c1cc(C(=O)Nc2cccc(Cl)c2)[nH]n1`, the max response, negative = inhibition was -2.39%.
Still for that read-out and setting: then `Cc1ccc(-c2cnc(C(O)c3cccc(C)c3C)[nH]2)cc1` (stereo not given), with 2.44%; and `O=C(COc1ccc(S(=O)(=O)Nc2cccc(C(F)(F)F)c2)cc1)N1CCOCC1`, with -3.59%.
Still for that read-out and setting: then `CCC(C(=O)NCc1ccc(OC)cc1)n1nc(C)n2c(cc3occc32)c1=O` (stereo not given), with -1.71%.
For `CCN1CCN(C(c2cccnc2)c2cc(Cl)c3cccnc3c2O)CC1` (stereo not given), the Potency was 10.6 µM (active).
Take `COc1cc(C2/C(=C(\O)c3ccc4c(c3)CC(C)O4)C(=O)C(=O)N2c2nnc(C)s2)cc(OC)c1OC` (stereo not given): the Potency is 23.8 µM (active).
In the case of `CCCCCC(O)(CCN1CCCCC1)c1ccccc1` (stereo not given), the max response, negative = inhibition is -0.139%.
Same read-out and setting: then `CC(Sc1ccc(S(=O)(=O)N2CCN(C)CC2)cn1)C(=O)NC1CCCC(C)C1C` (stereo not given), with -3.15%.
In the case of `COc1ccc(OCC(=O)NNC(=O)C2CCC2)cc1`, the max response, negative = inhibition was 3.29%.
Same read-out and setting: then `c1ccc(Cc2c(-c3ccco3)nc3c4ccccc4ccn23)cc1`, with -8.74%.
On the same count and under the same terms, the result for `CS(=O)(=O)c1ccc(C(=O)NNC(=O)c2cccs2)cc1` reads -0.622%; that for `O=C(NC1CCCC1)C1c2ccccc2OCC(=O)N1CC(F)(F)F` (stereo not given), -3.82%.
Consider `CCc1c(C)sc(NC(=O)c2cccs2)c1C(N)=O`, for which the Potency was 4.74 µM (active).
With `COc1ccc(C2=NN(C(=O)CCC(=O)O)C(c3cccs3)C2)cc1OC` (stereo not given), the max response, negative = inhibition was -7.47%.
On to `O=S(=O)(c1ccc(F)cc1)N1CCN(C(=S)NCc2ccco2)CC1`, for which the max response, negative = inhibition is -10.7%.
On the same count and under the same terms, the result for `O=C(CCc1ccc(O)cc1)NN=Cc1cc(Br)ccc1O` reads -9.45%; that for `N#CC1=C(N)N(c2ccccc2)C2=C(C(=O)CCC2)C1c1ccccc1` (stereo not given), -0.426%.
Still for that read-out and setting: then `COc1ccc(N2C(=O)CC(SC(C)C)C2=O)cc1` (stereo not given), with -4.56%; and `COc1ccc(NC(=O)C[C@H]2C(=O)N(CCc3ccccc3)C[C@@H]2C)cc1`, with -7.3%; and `O=C(C1=C(O)C(=O)N(c2ncccn2)C1c1cccs1)c1ccco1` (stereo not given), with -18.5%.
Regarding `Cc1cccc(N2C(=O)SC(N(CC(=O)O)c3cccc(C)c3)C2=O)c1` (stereo not given), the max response, negative = inhibition is -27.2%.
For `CCc1nc2c(OCCC3CCCCC3)cccn2c1N(C)C(=O)c1ccco1`, the max response, negative = inhibition is -5.85%.
The same measure, in the same setting: the result for `Cc1ccccc1NC(=O)CCOc1ccccc1` reads -11.8%.
With `Cc1ccccc1OC(=O)Cn1c(C(F)(F)F)nc2ccccc21`, the Potency is 15 µM (active).
With `CC(C)[C@H](NC(=O)c1ccccc1F)C(=O)Nc1cccc(S(=O)(=O)N2CCOCC2)c1`, the max response, negative = inhibition was 2.03%.
Take `CSc1ncnc2c1ncn2CCCNCc1cccs1`: the max response, negative = inhibition was -6.17%.
Still for that read-out and setting: then `Cc1ccc(-c2nc3c(C)cc(Br)cn3c2Cc2ccccc2)cc1`, with -13.2%; and `CCOC(=O)c1ccc(NC(=O)C2CC(=O)N(c3ccc4c(c3)OCCO4)C2)cc1` (stereo not given), with -3.19%; and `COc1ccc(NC(=O)CN(C)C(=O)c2cc(C)oc2C)cc1`, with 1.78%.
